Rows were chosen to be rich in hits. Some 4.1% of all compounds tested hit in one or more screens of this group.
hcDAF12 agonist = activates DAF-12 receptor from parasite H. contortus; HEK293 hcDAF-12 lit1-tk-luc reporter, luminescence; 0% DMSO, 100% Δ7-dafachronic acid; activation, % at 6.8 µM; 370,000 compounds, 1.4% hits; AID 652067;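 active = activation above the mean of all tested compounds plus 3 SD, cut at about 5.5% in these data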;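 note: 100% = response to 3 µM Δ7-dafachronic acid high control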
hgDAF-12 ag = agonists of H. glycines DAF-12 nuclear receptor. HEK293 GAL4-hgDAF12 UAS-luciferase reporter, agonist luminescence; normalized to butyrate control. activation, % at 6.8 µM. 370,000 compounds, 1.8% hits;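 active = activation above a cutoff set at the mean of all screened compounds plus 3 SD, cut at about 10% in these data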;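 note: 0% = DMSO wells and 100% = sodium butyrate wells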
PolyA inhibitor = blocks polyadenylation in yeast reporter cells. AID 1875. activity score, % at 12 µM. S. cerevisiae SKY197-pL101 polyadenylation reporter, beta-gal luminescence; efflux-impaired pdr1/pdr3 knockout yeast; score 100 = 6 SD above DMSO. 300,000 compounds, 0.02% hits;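 active = lowest replicate activity score at least 50, where 100 means six control SD above control mean; inconclusive = lowest score under 50 but half or more replicates reach 50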;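 note: yeast exposed to compound for 9 h at 30 °C; higher score means more reporter readthrough which indicates perturbed polyadenylation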
DAX1 inh-1 = DAX1 (NR0B1) inhibition, primary screen; HEK293T StAR-luciferase reporter, SF-1/DAX-1 repression relief; inhibition, % at 6.8 µM; 370,000 compounds, 1.1% hits; AID 652010;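 active = inhibition above the mean over all tested compounds plus 3 SD, cut at about 3.6% in these data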;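 note: 0% = DAX-1 cells with DMSO and 100% = cells lacking DAX-1 with DMSO; higher inhibition means more luminescence from relief of DAX-1 repression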
ssDAF-12 act = S. stercoralis DAF-12 activation, primary screen; HEK293 ssDAF-12/GRIP1 lit1-tk-luc reporter, luminescence; % of 3 µM dafachronic acid response; 370,000 compounds, 1% hits; AID 652126; activation, % at 6.8 µM;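 active = activation above the mean over all tested compounds plus 3 SD, cut at about 0.9% in these data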;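 note: 0% = DMSO-only wells and 100% = 3 µM delta7-dafachronic acid wells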
DAX1 inh-2 = inhibitors of human orphan nuclear receptor DAX1 (NR0B1); P51843; HEK293 Gal4-DAX1 luciferase reporter, luminescence; inhibition, % at 6.75 µM; 340,000 compounds, 0.99% hits; AID 504766;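 active = inhibition above the mean over all tested compounds plus 3 SD, cut at about 4.2% in these data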;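 note: 0% = DAX1-transfected cells with DMSO and 100% = empty-vector control cells with DMSO; inhibition shows as a rise in luminescence from relieved DAX1 repression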
Target sequence (P51843 207-470 limits assumed): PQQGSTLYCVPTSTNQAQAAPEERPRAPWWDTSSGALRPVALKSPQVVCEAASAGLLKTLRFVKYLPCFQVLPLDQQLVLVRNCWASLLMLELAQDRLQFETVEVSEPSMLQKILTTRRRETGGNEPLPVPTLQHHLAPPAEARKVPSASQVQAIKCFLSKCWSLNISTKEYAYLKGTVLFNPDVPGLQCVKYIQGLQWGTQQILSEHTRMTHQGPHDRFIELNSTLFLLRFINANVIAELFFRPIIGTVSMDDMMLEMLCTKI
* = called active by the depositor; ? = inconclusive; · = no result given.

SMILES	hcDAF12 agonist	hgDAF-12 ag	PolyA inhibitor	DAX1 inh-1	ssDAF-12 act	DAX1 inh-2
Cc1cc(C(=O)Nc2nc3ccc(Cl)cc3s2)nn1C	4	11*	0	1	0	·
Cc1cccc(NC(=O)CSc2nnc(-c3cccnc3)n2Cc2ccco2)c1C	-2	3	·	1	-1	·
CC(=O)c1c(C)[nH]c(C(=O)OCC(=O)NC(C)c2ccccc2)c1C (stereo not given)	0	3	·	0	-1	0
NS(=O)(=O)c1ccc(NC(=S)NC(=O)C2CCCC2)cc1	5.8*	-2	1	0	-1	1
CC(CCc1ccccc1)NC(=O)[C@@H]1Cc2ccccc2CN1 (stereo not given in full)	1	3	2	0	-1	-1
CC(C)C(NS(=O)(=O)c1ccc2c(c1)oc(=O)n2C)C(=O)N1CCN(c2ccccc2F)CC1 (stereo not given)	-1	-1	·	-1	-1	4.8*
C/C(=N\NC(N)=S)c1ccc2c(c1)OCCO2	1	5	4	-1	-1	0
CCOC(=O)c1c(C)[nH]c(C(=O)COC(=O)CCSc2ccccc2)c1C	6.3*	9	-12	0	0	1
c1ccc2oc(-c3ccn[nH]3)cc2c1	5	6	-7	1	-1	5.9*
CC(C)NC(=O)C1CCN(c2cncnc2)CC1	2	-3	·	0	-1	·
CCc1ccc(-n2ncc(Cl)c(Oc3ccc(OC)cc3)c2=O)cc1	-1	0	·	·	-2	·
O=C(NC1CCC1)c1ccc(C#CC2CC2)c[n+]1[O-]	-1	11*	·	2	0	·
O=C(CSc1nnc(-c2ccccc2)n1-c1ccccc1)NN=C/C=C\c1ccccc1[N+](=O)[O-]	-2	-3	·	-1	-2	·
CC(C)=C(C#N)c1nc2ccccc2s1	3	3	0	1	0	5.4*
COc1cccc(C(=O)c2c(-c3ccccc3)ncc3cc(OC)c(OC)cc23)c1	-4	-4	·	0	-1	0
COc1cc(/C=N/NC(=O)c2cccnc2)cc2c1OCO2	1	1	5	4.1*	-2	0
O=C(NCCc1ccccc1)C1CCCN1C(=O)Nc1ccc(F)cc1 (stereo not given)	3	0	1	0	-1	5.1*
CCOCc1c(C(=O)N2CCN(CC(=O)Nc3ccc(F)cc3)CC2)oc2ccccc12	4	1	·	0	1.2*	-1
O=C(Nc1nc(-c2ccccc2)c(C(=O)c2ccccc2)s1)c1ccc(S(=O)(=O)N2CCCCC2)cc1	6.5*	2	-9	0	0	-1
COc1cc(/C=C2\SC(=S)N(CC(=O)O)C2=O)ccc1OC(=O)c1ccco1	-2	-1	1	0	-1	0
O=C(O)c1ccc(Oc2nc3ccccc3s2)cc1	5	8	·	2	1.2*	2
Cc1ncsc1C(=O)Nc1nc2c(s1)CCCC2	3	13*	-11	3	0	2
CCn1cc(C(=O)N2CC(C)CC(C)C2)c(=O)c2cc(S(=O)(=O)N(C)C)ccc21 (stereo not given)	-2	-2	2	-1	-1	-1
O=C(c1ccc2c3n(nc2c1)-c1ccccc1CO3)N1CCOCC1	·	·	-14	·	·	2
O=C(COC(=O)c1ccc(=O)[nH]c1)Nc1cccc(S(=O)(=O)N2CCOCC2)c1	-1	2	-17	0	-1	0
SMILES	hcDAF12 agonist	hgDAF-12 ag	PolyA inhibitor	DAX1 inh-1	ssDAF-12 act	DAX1 inh-2
CCOc1ccc(/C=N/NC(=O)c2nnn(-c3nonc3N)c2-c2ccc(OCC)cc2)cc1	-1	-1	14	0	-1	1
CCOC(=O)CC[C@@H]1CC[C@]2(CCCN(Cc3nccs3)C2)O1	-1	-5	·	1	-1	·
CC1(C)CC(NCCC(c2ccccc2)c2ccco2)CCO1 (stereo not given)	2	1	-12	1	-2	8.2*
Cc1cc(S(=O)(=O)Nc2c(C(=O)O)[nH]c3ccccc23)ccc1F	2	1	-9	0	1.1*	0
COc1ccc(C(=O)NC(=S)Nc2ccccc2F)cc1	2	11*	-29	1	-1	1
CCCCCCn1c(Br)nc2c1c(=O)n(C)c(=O)n2C	1	-1	3	0	1.0*	0
CN(C)c1nc(N(C)C)n(Cc2c(Cl)cccc2Cl)n1	-2	2	-1	0	-1	-1
COc1ccc(-c2ccc3c(n2)CCCN3Cc2ccccc2C(F)(F)F)cc1	2	8	·	4.2*	-1	·
CCOc1cc(/C=C2/SC(=S)N(CC(=O)O)C2=O)ccc1OC(=O)c1cccs1	0	-4	-9	-1	-1	5.2*
CC(C)c1ccc(S(=O)(=O)N2CCN(C(=O)C3CCCCC3)CC2)cc1	5.8*	-4	4	-2	-2	0
CCOC(=O)NC1(NCC(C)C)Oc2ccccc2O1	0	-1	-1	0	-1	4.4*
O=C(NS(=O)(=O)Nc1ccc(Cl)cc1)c1c[nH]c2ccccc12	5	1	9	0	0	0
CC(C)Cc1cc(C(=O)NCc2cccnc2)no1	1	10	0	3	-1	2
Cn1/c(=N\NC(=O)c2ccccc2Cl)sc2ccccc21	1	12*	-4	1	-1	2
CSCc1c(C(=O)Nc2ccc3c(c2)OCO3)oc2ccccc12	3	1	-3	0	0	-1
CCOC(=O)c1cccc(NC(=O)c2cc3ccccc3o2)c1	1	11*	-12	2	-1	-3
CCC(/C=C1\Sc2ccc(OC)cc2N1CC)=C\c1sc2ccc(OC)cc2[n+]1CCCS(=O)(=O)[O-]	-1	0	0	0	5.6*	0
CN(C)C(=S)NC(=S)Nc1ccc2ccccc2c1	12*	17*	·	3	1.3*	0
O=C(Nc1ccc(F)cc1)NC1CCCCCCC1	0	12*	5	4	-1	0
CC(=O)N1CCc2cc(S(=O)(=O)NCCC(=O)NCc3ccccc3)ccc21	-2	-3	·	-1	-1	·
COc1ccc(CN2CN3Cc4cc(OC)ccc4C3CS2(=O)=O)cc1 (stereo not given)	0	3	·	-1	-2	·
CCn1c2ccccc2c2cc(C=Nn3c(-c4ccccc4C)n[nH]c3=S)ccc21	-4	1	·	-3	-2	·
CN(C(=O)c1cc(-c2ccc3c(c2)OCO3)on1)c1ccccc1	3	11*	-3	1	0	3
